These results are taken from PubChem BioAssay (NCATS).

Records with an inconclusive call do not appear. Values without a mark were called inactive. Activity calls are given as the source filed them. Calls follow the shape of the dose curve; as a rule, active = well fitted cell-killing curve with a large enough effect; inconclusive = small, poorly fitted or top-dose-only effect; inactive = flat fitted curve, though single readings scatter. Square brackets hold non-standard residues; d marks the D form. Peptide text beside a SMILES is read from it. ξ: configuration not given here. ξL = CC(C)CC(N)C(=O)O
% is scaled to controls: 0 for no effect and ±100 for the full control effect; potency is read from the fitted curve at half-maximal effect.

The nature of this experiment: Panc-1005 Cancer Cell Toxicity qHTS against the NCATS CANVASS Library (AID 1347349). Also: nearly all actives have a fitted effect of over 60% in size. The following applies: Panc-1005 viability, CellTiter-Glo luminescence, 72 h; series mostly up to 38.3 µM; activity change, negative = cytotoxicity: at the top concentration. In short, it runs like this:
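ATP content after 72 h treatment, detected by CellTiter-Glo luminescence (15min room-temperature development), reflects cell viability. Wells contained 1000 cells and received compounds at 11 concentrations.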
On to `C/C=C/c1cc2c(c(=O)o1)C(=O)[C@@H](O)[C@H](C)O2`, for which the Potency was 13.3 µM (active). Consider `CC[C@@H](C)[C@H]1NC(=O)C(CC(C)C)NC(=O)[C@@H](CC(C)C)NC(=O)[C@H](Cc2c[nH]c3ccccc23)NC(=O)CNC(=O)[C@@H](CC(N)=O)NC1=O` (stereo partly drawn) (cyclo(GW[dL][ξL][dI][dN])), for which the “activity change, negative = cytotoxicity” value is -13.9%. On the same count and under the same terms, the same measure for `COc1cc2c(cc1OC)[C@@H](c1ccc3c(c1)OCO3)C(C)[C@@H](C)C2=O` (stereo partly specified): -6.26%. As to `COc1cc2oc3ccccc3c(=O)c2cc1OC`, the “activity change, negative = cytotoxicity” value was -23% [at 76 µM].

For `COC(=O)[C@@]1(C)CCC[C@]2(C)c3cc(OC)ccc3CC[C@@H]12`, the “activity change, negative = cytotoxicity” value is 1.24%. Take `CC[C@H]1[C@@H](C)[C@@H](c2cc(OC)c(OC)cc2OC)[C@H](C)[C@@H](c2cc(OC)c(OC)cc2OC)[C@@]12C=C(OC)C(=O)C=C2OC`: the Potency is 16.8 µM (active). Still for that read-out and setting: the same measure for `O=C1CCC(=O)N(O)CCCCCNC(=O)CCC(=O)N(O)CCCCCNC(=O)CCC(=O)N(O)CCCCCN1`: 8.41 µM (active). For `C[C@H](CCC(O)C(C)(O)CO)[C@@]1(O)CC[C@@]2(C)C3=C(CC[C@@]21C)[C@@]1(C)CCC(OC(=O)CCC(=O)O)C(C)(C)[C@@H]1CC3` (stereo partly specified), the “activity change, negative = cytotoxicity” value is -12.7%. Regarding `C=C1C(=O)O[C@H]2[C@H]1CCC(C)=C1CC[C@@](C)(O)[C@@H]12`, the Potency is 16.8 µM (active). On to `C/C(=C\[C@H](C)C(=O)/C=C/CC1CC(=O)NC(=O)C1)[C@@H]1OC(=O)CCCC/C=C/[C@H](O)[C@@H](O)[C@@H]1C`, for which the Potency is 14.9 µM (active). Take `C[C@H](c1cnc(N)[nH]1)c1ccc(O)c2[nH]cc(-c3cnc(-c4c[nH]c5ccccc45)c(=O)[nH]3)c12`: the “activity change, negative = cytotoxicity” value was -16.6%.
